Results published in PubChem BioAssay AID720518 (National Center for Advancing Translational Sciences (NCATS), 2013).
Inconclusive results are not listed. Active and inactive are the calls of the source. Calls come from the whole dose curve.

Assay: qHTS for Inhibitors of Cell Surface uPA Generation: Wild-type Protective Antigen (WT-PrAg) Counterscreen for Cherry-picked Compounds; for activity (protection): 0% is about no effect
Details: cells, WT protective antigen toxicity counterscreen; series mostly up to 115 µM; activity (protection): at the top concentration
Potency is the fitted concentration of half-maximal effect.

| SMILES | activity (protection) | Potency |
| --- | --- | --- |
| CCC(C)Sc1nnc(NS(=O)(=O)Cc2ccccc2)s1 (stereo not given) | -1.55% (inactive) | – |
| Cn1c(SCC(=O)NCCc2ccccc2)ncc(C(=O)Nc2ccc(F)cc2)c1=O | 0.399% (inactive) | – |
| CC(C)(C)n1ncc2c(=O)n(Cc3ccc(Cl)cc3)cnc21 | -2.17% (inactive) | – |
| Cc1ccc(NC(=O)CCCn2c(=S)[nH]c3ccsc3c2=O)cc1C | 4.68% (inactive) | – |
| O=C(Cc1ccccc1)Nc1ccc(NC(=O)c2ccccc2)c(Cl)c1 | -1.13% (inactive) | – |
| Cc1ccc2oc(C(=O)N(Cc3ccc(N(C)C)cc3)C3CCS(=O)(=O)C3)c(C)c2c1 (stereo not given) | -2.55% (inactive) | – |
| CCc1ccc(N2CC(C(=O)Nc3ccc4c(c3)OCO4)CC2=O)cc1 (stereo not given) | 1.62% (inactive) | – |
| O=C(COc1ncnc2sccc12)Nc1cccc(S(=O)(=O)N2CCCC2)c1 | -0.649% (inactive) | – |
| CCc1nc(SCC(N)=O)c2c(=O)n(C)c(=O)n(C)c2n1 | 1.1% (inactive) | – |
| O=C(N/N=C/c1cccnc1)c1ccccc1[N+](=O)[O-] | -1.19% (inactive) | – |
| CC1CN(C(=O)CCC(=O)NCc2ccccc2)c2ccccc2S1 (stereo not given) | 4.57% (inactive) | – |
| Cc1ccc(C)c(S(=O)(=O)Nc2ccccc2C(=O)Nc2cc(C)on2)c1 | -1.99% (inactive) | – |
| COc1cccc(NC(=O)CN(C)C(=O)c2csc3c2CCCC3)c1 | 3.05% (inactive) | – |
| CC(=O)Nc1c2c(nn1-c1cccc(C)c1)CSC2 | 0.376% (inactive) | – |
| O=C(NCCCn1ccnc1)C(=O)NCC(c1cccnc1)N1CCN(c2ccc(F)cc2)CC1 (stereo not given) | 0.272% (inactive) | – |
| O=C(Nc1cccc(NC(=O)c2ccc(F)cc2)c1)c1ccc(F)cc1 | 0.799% (inactive) | – |
| COc1ccccc1NC(=O)N1C[C@@H]2C[C@@H](C1)c1cccc(=O)n1C2 | 0.274% (inactive) | – |
| c1csc(CN2CCOCC2)c1 | 1.05% (inactive) | – |
| CCOC(=O)N1CCN(c2c(NCCCN3CCCCCC3)c(=O)c2=O)CC1 | -1.61% (inactive) | – |
| O=C(CNS(=O)(=O)c1ccc(F)cc1)Nc1ccccc1 | -0.098% (inactive) | – |

| SMILES | activity (protection) | Potency |
| --- | --- | --- |
| CC1Cc2nc(SCC(=O)Nc3ccc4c(c3)OCO4)n(-c3ccc(F)cc3)c(=O)c2S1 (stereo not given) | -0.181% (inactive) | – |
| CC(C)(C)S(=O)(=O)N1C[C@H]2CC/C=C\C/C(c3ccccc3)=C\2[C@@H]1CCO | -0.255% (inactive) | – |
| CC1CCCC(NC(=O)CNC(=S)N(Cc2ccccc2)Cc2cccs2)C1C (stereo not given) | -1.4% (inactive) | – |
| C=CC1=C(C(=O)O)N2C(=O)[C@@H](NC(=O)/C(=N\O)c3csc(N)n3)[C@H]2SC1 (stereo in doubt) | 0.487% (inactive) | – |
| CCCNC(=O)C1CCC(CNS(=O)(=O)c2ccc3c(c2)CC(C)N3C(C)=O)CC1 (stereo not given) | -0.174% (inactive) | – |
| Cc1cc(C)n2c(SCC#N)nnc2n1 | -0.12% (inactive) | – |
| CCOC(=O)C1=C(CN2CCN(C(=O)c3ccco3)CC2)NC(=O)NC1c1ccccc1 (stereo not given) | -0.235% (inactive) | – |
| N#C/C(N=Nc1ccccc1O)=N\Nc1ccccc1O | 8.66% (inactive) | – |
| Cc1ccc(N=C2SCCCN2C(=O)c2cccc(N3C(=O)CCC3=O)c2)cc1Cl | -1.92% (inactive) | – |
| O=C(CN(c1ccccc1F)S(=O)(=O)c1ccccc1)Nc1ccc2c(c1)OCCO2 | -2.31% (inactive) | – |
| CN1CCN(C2=Nc3ccccc3Oc3ccc(Cl)cc32)CC1 | -0.292% (inactive) | – |
| COC(=O)C1=CN(Cc2ccc(F)cc2)C=C(C(=O)OC)C1c1ccc(O)c(OC)c1 | -0.103% (inactive) | – |
| CCOC(=O)N1CCN(C(=O)c2ccc3c(c2)sc2nc(-c4ccc(OC)cc4)cn23)CC1 | -0.943% (inactive) | – |
| CCOc1ccc(NC(=S)N2CCC(c3ccc(C)cc3)C2)cc1 (stereo not given) | -1.3% (inactive) | – |
| O=C(COC(=O)/C=C/c1cccc(F)c1)Nc1ccccc1 | -0.363% (inactive) | – |
| Cc1ccc(Cl)c(N/C=C/C(=O)c2ccccc2)c1 | -1.71% (inactive) | – |
| CCOc1ccc(CN2CCN(C(=O)Cc3ccccc3)CC2)cc1 | -1.58% (inactive) | – |
| Cc1ccn(CCC(=O)N2CCc3ccccc32)n1 | -0.997% (inactive) | – |
| CC(=O)c1ccc(N=C2SCCCN2C(=O)C2CCCCC2)cc1 | -1.93% (inactive) | – |
| COC(=O)c1c(NC(=O)c2c(OC)cccc2OC)sc2c1C(C(=O)OC)CC2 (stereo not given) | – | 46.5 µM (active) |
